Assay outcomes from PubChem.
CCHF vOTU inh = blocks the CCHF virus ovarian tumor domain protease | CCHFV vOTU protease, Pep-AMC fluorescence | inhibition, % at 11.5 µM | 370,000 compounds, 0.55% hits; in the data active = inhibition above about 30%; also: 0% = vehicle wells with enzyme and 100% = no enzyme wells
Sa ugtP lethal = growth inhibition of S. aureus ugtP deletion strain | growth inhibition, % (no concentration beside the values) | S. aureus RN4220 ugtP deletion, OD600 growth, 16 h | 330,000 compounds, 0.54% hits; in the data active = growth inhibition above about 68%;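 also: plate controls were untreated wells for no effect and antibiotic for full effect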
Sa RN4220 lethal = kills Staphylococcus aureus RN4220 | inhibition, % (test concentration not listed) | S. aureus RN4220 growth, OD600, 16 h | 330,000 compounds, 0.33% hits | AID 1259311; in the data active = inhibition above about 85%;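 also: plate controls were untreated cells for no effect and reference antibiotic for full effect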
Mtb hypoxia rep = reduces hypoxia-regulated biosensor signal in M. tuberculosis; M. tuberculosis hypoxia-regulated fluorescent reporter, fluorescence; fluorescence inhibition, % (no concentration beside the values); 300,000 compounds, 0.1% hits; AID 1159583; in the data active = fluorescence inhibition mostly above about 23%, no sharp cut-off; inactive = mostly below about 17%
SSB-PriA inh = K. pneumoniae PriA-SSBct interaction inhibition. 430,000 compounds, 0.6% hits. AlphaScreen SSBct-PriA binding, biotinylated peptide. inhibition, % at 33 µM; in the data active = inhibition mostly above about 37%, no sharp cut-off; inactive = mostly below about 20%;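 also: plate controls were negative control peptide for no effect and reference peptide for full effect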
Numbers without * were called inactive; . = not tested or not shown; ! = not confirmed by another sample. Rows were chosen to be rich in hits. Some 1.4% of all compounds tested hit in one or more screens of this group.

SMILES	CCHF vOTU inh	Sa ugtP lethal	Sa RN4220 lethal	Mtb hypoxia rep	SSB-PriA inh
CN(c1ccc(C(=O)NCc2cccnc2)cc1)S(=O)(=O)c1ccc(Cl)cc1	-1	1	0	-3	9
Cn1nc(-c2ccc(F)cc2)cc1C(=O)N(Cc1nn(C)c2c1CCC2)C1CCCC1	.	.	.	.	0
O=C(O)CCCc1ccc2ccc3cccc4ccc1c2c34	3	20	8	10	-9
C=CC(=O)Nc1ccc(N(C)c2ccnc(Nc3ccc(N4CCN(C)CC4)cc3)n2)cc1	10	2	5	6	44*
O=C(CCN1C(=O)/C(=C/c2ccccc2Cl)SC1=S)NC1=NCCS1	-8	87*	3	0	4
COc1cc(N2CCC(C(=O)NCc3ccc4c(c3)OCO4)CC2)ncn1	.	.	.	.	0
S=C1Cc2ccccc2N1	100*	20	-16	6	25
CN1CCN(c2ccc(NC(=S)NC(=O)c3cccc4c(Cl)cccc34)cc2)CC1	15	98*	-4	-11	32
Cc1cccc(NC(=S)N=Nc2c(O)[nH]c3ccccc23)c1	14	95*	99*	14	15
Cc1cccc(Nc2nc(-c3cccs3)cs2)n1	9	70	-15	12	6
Cc1noc(-c2ccc3nccnc3c2)n1	.	.	.	.	41*
CC(=O)OC1C2CCC3[C@@](C)(O)C4C5OC5C(C)(C)[C@@]4(O)C(OC(C)=O)C[C@@]13C[C@@]2(C)O (some centres undefined)	.	-2	6	6	.
NS(=O)(=O)c1ccc(C(=O)NCCCn2nc(-c3ccc(F)cc3)ccc2=O)cc1	.	.	.	.	-18
COC(=O)C1(C(=O)OC)C[C@H](/C=C/c2ccccc2)N(Cc2ccccc2OC)[C@@H]1c1cccs1	13	.	.	.	.
CCOc1ccnc2c1c(=O)n(CC(=O)Nc1cc(C)on1)c(=O)n2C	.	.	.	.	-3
CCc1ccc2c(CN3CCN(S(=O)(=O)c4ccccc4F)CC3)cc(=O)oc2c1	9	9	2	2	-7
CN(C)C(=O)Cc1ccc(NC(=O)NC(C)(C)C)cc1	.	.	.	.	-2
CC1CCN(C2=C(NS(=O)(=O)c3ccccc3)C(=O)c3ccccc3C2=O)CC1	1	-14	4	2	64*
Cc1nc(N2CCC(NC(=O)c3cccn3C)CC2)cc(C(F)(F)F)n1	.	.	.	.	-22
O=c1[nH]cc(-c2ccc(Br)cc2)n1Cc1ccccc1	-3	10	-1	11	77*
COc1ccccc1NC(=O)CSc1nnc(-c2ccncc2)n1Cc1ccco1	.	.	.	.	56*
Cc1ccc(C=Nn2nnnc2N)cc1	.	7	4	12	-2
COCCn1c(NS(=O)(=O)c2ccc(C)cc2)c(S(=O)(=O)c2ccc(C)cc2)c2nc3ccccc3nc21	.	.	.	.	63*
COc1ccc(CCC(=O)Nc2c(-c3ccc(N(C)C)cc3)[nH][nH]c2=O)cc1	109*	.	.	.	.
COc1ccc(S(=O)(=O)NCCN2CCOCC2)cc1OC	.	.	.	.	0
SMILES	CCHF vOTU inh	Sa ugtP lethal	Sa RN4220 lethal	Mtb hypoxia rep	SSB-PriA inh
Cc1nn(CC(=O)NC2C(=O)N3C(C(=O)O)=C(CSc4nnnn4C)CSC23)cc1Br (centres undefined)	14	99*	100*	.	1
CCOc1cccc2sc(N(CCCn3ccnc3)C(=O)c3ccc(Cl)s3)nc12	.	.	.	.	50*
COc1ccccc1CNC(=O)CC(C)(C)CC1=NS(=O)(=O)c2ccccc2N1	.	.	.	.	-10
O=C(c1ccc(CSCc2ccccc2F)o1)N1CCN(c2ccc(N3CCOCC3)nn2)CC1	-13	1	1	-8	96*
O=[N+]([O-])c1cc(C=NN2CCCCC2)ccc1Cl	.	-3	5	14	43*
CC1CCN(c2oc(Cc3cccc4ccccc34)nc2C#N)CC1	10	1	-4	8	56*
COc1ccccc1-c1ccc(=O)n(CC(=O)N2CCN(c3ccc(-c4ccccn4)nn3)CC2)n1	.	.	.	.	104*
CCOc1ccc(CCNC(=O)c2ccc(CS(=O)Cc3cccc(Cl)c3)o2)cc1 (centres undefined)	10	96*	-6	2	-5
O=C(NN=Cc1ccc(Br)o1)/C(=C/c1ccc([N+](=O)[O-])cc1)NC(=O)c1ccccc1	.	-6	6	7	23
CCN(CC)c1ccc(/C=c2\sc3nc4ccccc4n3c2=O)c(O)c1	4	.	.	.	.
O=C(Cn1nc(-c2ccco2)c2sc(N3CCCC3)nc2c1=O)NC1CCCCC1	.	.	.	.	-15
COc1ccc(NC(=O)C(c2cc3c(cc2[N+](=O)[O-])OCO3)N(C)Cc2ccccc2)cc1 (centres undefined)	16	8	-1	3	47*
O=C(N/N=C\c1ccc([N+](=O)[O-])s1)c1cncc(Br)c1	-6	.	.	.	.
